Reference: PMC7862700, “An all-to-all approach to the identification of sequence-specific readers for epigenetic DNA modifications on cytosine”

Legend:
Assay in all cases: DAPPL (digital affinity profiling via proximity ligation, sequencing); 10 mM Tris-HCl pH 7.5, 50 mM NaCl, 1 mM DTT, 4% glycerol, room temperature, 30 min; GST-TFs on glutathione beads, 16-mer random dsDNA library, 0.1% formaldehyde crosslink after washing; high values mean tight binding
FLI1 = target: T1, FLI1 (Homo sapiens, UniProt Q01543 1-452); conditions: protein: recombinant; tags: N-terminal GST; dsDNA, one strand shown
T1 sequence: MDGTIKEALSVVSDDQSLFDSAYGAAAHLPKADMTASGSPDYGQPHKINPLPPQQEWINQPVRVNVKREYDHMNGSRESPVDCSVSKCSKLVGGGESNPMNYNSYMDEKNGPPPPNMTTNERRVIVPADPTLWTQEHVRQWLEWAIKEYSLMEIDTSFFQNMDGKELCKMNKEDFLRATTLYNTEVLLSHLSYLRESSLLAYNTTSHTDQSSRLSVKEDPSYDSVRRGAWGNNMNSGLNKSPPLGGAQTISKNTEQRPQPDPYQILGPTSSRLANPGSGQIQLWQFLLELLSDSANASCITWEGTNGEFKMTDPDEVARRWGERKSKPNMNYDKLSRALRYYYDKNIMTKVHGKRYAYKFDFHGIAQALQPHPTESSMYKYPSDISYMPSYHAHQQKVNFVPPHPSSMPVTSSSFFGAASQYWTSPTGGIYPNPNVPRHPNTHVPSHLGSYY
Method in brief: (§1)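 After expression in yeast as GST fusions, human transcription factors were bound to glutathione beads, DNA-barcoded and mixed with a tag-only sample. The pools were incubated with 200 nmole of a 16-mer random double-stranded DNA library in Tris/NaCl/DTT/glycerol buffer (30 min, room temperature), washed and crosslinked with 0.1% formaldehyde. Proximity ligation with BsaI/T4 ligase ran for 1 h at 37 °C, before PCR amplification and sequencing on an Illumina NextSeq500. Binding signal is a hexamer's read frequency for a factor divided by its frequency for the tag-only sample.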

ELK1 = target: T2, ELK1 (Homo sapiens, UniProt P19419 1-428); conditions: protein: recombinant; tags: N-terminal GST; dsDNA, one strand shown
T2 sequence: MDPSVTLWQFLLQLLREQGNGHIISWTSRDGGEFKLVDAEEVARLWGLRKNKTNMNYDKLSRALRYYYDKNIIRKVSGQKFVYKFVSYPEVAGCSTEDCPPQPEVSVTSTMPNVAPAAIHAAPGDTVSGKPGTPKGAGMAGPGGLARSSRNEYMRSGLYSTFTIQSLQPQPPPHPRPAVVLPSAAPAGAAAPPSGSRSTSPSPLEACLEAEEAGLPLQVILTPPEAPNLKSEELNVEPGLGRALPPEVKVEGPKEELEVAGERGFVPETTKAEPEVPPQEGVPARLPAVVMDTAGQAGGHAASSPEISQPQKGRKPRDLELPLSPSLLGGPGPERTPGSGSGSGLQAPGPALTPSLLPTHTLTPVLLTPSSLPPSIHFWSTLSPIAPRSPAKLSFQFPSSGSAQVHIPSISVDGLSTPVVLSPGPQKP
Method in brief: as §1

GABPA = target: T3, GABPA (Homo sapiens, UniProt Q06546 1-454); conditions: protein: recombinant; tags: N-terminal GST; dsDNA, one strand shown
T3 sequence: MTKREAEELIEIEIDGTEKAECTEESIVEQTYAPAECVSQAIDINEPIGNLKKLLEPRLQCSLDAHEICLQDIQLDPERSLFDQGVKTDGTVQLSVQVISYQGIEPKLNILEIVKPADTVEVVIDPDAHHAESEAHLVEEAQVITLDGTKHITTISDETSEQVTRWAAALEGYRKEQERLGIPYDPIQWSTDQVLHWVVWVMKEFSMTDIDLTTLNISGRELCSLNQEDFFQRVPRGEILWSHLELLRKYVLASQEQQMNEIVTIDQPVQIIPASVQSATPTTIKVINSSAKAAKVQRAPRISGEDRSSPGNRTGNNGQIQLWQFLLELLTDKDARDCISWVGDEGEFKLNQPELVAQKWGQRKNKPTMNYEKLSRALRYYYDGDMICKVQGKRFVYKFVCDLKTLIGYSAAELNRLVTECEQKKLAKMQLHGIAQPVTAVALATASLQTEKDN
Method in brief: as §1

ERG = target: T4, ERG (Homo sapiens, UniProt P11308 1-479); conditions: protein: recombinant; tags: N-terminal GST; dsDNA, one strand shown
T4 sequence: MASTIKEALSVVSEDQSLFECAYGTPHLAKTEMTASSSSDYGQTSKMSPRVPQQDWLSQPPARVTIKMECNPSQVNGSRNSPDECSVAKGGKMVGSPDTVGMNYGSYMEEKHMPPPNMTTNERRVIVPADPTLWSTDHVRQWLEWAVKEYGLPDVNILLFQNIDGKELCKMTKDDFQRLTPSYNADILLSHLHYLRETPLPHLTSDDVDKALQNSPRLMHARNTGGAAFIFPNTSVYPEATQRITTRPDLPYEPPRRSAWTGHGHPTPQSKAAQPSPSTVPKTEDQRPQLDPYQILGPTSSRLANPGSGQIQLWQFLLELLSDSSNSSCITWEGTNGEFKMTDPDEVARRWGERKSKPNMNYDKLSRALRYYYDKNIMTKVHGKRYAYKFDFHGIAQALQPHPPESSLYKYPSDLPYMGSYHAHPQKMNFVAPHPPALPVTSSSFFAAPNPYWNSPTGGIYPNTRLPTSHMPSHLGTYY
Method in brief: as §1

ELF1 = ELF1 (Homo sapiens, UniProt P32519 1-619); conditions: protein: recombinant; tags: N-terminal GST; dsDNA, one strand shown
ELF1, sequence (P32519 whole entry): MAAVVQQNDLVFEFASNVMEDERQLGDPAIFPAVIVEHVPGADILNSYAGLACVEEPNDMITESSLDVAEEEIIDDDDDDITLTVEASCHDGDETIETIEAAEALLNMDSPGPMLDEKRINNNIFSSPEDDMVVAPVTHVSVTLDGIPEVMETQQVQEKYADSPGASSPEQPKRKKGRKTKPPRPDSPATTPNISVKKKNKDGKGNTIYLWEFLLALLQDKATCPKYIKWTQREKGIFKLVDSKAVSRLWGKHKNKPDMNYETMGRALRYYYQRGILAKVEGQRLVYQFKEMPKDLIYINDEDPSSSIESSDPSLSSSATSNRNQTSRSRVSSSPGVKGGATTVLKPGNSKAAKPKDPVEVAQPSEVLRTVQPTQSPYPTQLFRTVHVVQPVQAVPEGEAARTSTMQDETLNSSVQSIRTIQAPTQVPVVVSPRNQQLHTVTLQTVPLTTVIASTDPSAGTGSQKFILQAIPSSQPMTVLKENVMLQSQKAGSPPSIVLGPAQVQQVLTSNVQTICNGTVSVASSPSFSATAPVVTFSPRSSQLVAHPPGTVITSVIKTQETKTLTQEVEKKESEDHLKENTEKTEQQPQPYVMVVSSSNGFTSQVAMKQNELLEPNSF
Method in brief: as §1

EHF = target: T5, EHF (Homo sapiens, UniProt Q9NZC4 1-300); conditions: protein: recombinant; tags: N-terminal GST; dsDNA, one strand shown
T5 sequence: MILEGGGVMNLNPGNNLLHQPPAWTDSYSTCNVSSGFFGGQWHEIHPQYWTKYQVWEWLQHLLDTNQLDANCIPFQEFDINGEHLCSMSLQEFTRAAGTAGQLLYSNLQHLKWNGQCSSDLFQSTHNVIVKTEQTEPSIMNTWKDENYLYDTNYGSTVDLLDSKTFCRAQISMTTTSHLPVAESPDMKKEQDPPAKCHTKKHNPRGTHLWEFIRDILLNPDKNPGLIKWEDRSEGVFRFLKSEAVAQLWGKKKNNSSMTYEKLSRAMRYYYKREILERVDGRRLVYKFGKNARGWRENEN
Method in brief: as §1

SPI1 = SPI1 (Homo sapiens, UniProt P17947 1-270); conditions: protein: recombinant; tags: N-terminal GST; dsDNA, one strand shown
Method in brief: as §1

SPIB = SPIB (Homo sapiens, UniProt Q01892 1-262); conditions: protein: recombinant; tags: N-terminal GST; dsDNA, one strand shown
SPIB, sequence (Q01892 whole entry): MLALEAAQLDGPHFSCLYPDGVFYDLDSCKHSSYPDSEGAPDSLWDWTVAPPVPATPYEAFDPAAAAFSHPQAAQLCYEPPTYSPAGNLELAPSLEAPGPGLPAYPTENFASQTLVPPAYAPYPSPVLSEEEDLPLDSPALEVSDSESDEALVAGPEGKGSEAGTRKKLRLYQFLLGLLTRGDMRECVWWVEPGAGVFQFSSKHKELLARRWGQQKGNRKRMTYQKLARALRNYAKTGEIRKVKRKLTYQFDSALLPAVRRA
Method in brief: as §1

ELK3 = target: T6, ELK3 (Homo sapiens, UniProt P41970 1-407); conditions: protein: recombinant; tags: N-terminal GST; dsDNA, one strand shown
T6 sequence: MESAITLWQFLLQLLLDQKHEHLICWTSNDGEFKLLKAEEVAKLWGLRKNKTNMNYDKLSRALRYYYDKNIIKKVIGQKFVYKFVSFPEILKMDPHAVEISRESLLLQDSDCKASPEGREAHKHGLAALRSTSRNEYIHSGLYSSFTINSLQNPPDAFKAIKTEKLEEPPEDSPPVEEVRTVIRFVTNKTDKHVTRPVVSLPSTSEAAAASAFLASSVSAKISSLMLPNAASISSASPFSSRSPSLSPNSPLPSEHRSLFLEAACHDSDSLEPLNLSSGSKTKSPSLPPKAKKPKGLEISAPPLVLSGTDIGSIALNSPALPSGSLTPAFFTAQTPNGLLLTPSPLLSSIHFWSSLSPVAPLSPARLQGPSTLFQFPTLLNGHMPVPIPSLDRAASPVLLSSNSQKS
Method in brief: as §1

FEV = target: T7, FEV (Homo sapiens, UniProt Q99581 1-238); conditions: protein: recombinant; tags: N-terminal GST; dsDNA, one strand shown
T7 sequence: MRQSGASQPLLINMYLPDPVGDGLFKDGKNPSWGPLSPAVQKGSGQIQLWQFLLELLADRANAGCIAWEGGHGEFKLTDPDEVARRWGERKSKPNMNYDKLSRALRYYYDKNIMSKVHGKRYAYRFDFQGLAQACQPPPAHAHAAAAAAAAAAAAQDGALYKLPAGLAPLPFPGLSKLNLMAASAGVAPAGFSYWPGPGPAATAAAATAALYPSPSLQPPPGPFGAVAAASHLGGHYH
Method in brief: as §1

ETV5 = ETV5 (Homo sapiens, UniProt P41161 1-510); conditions: protein: recombinant; tags: N-terminal GST; dsDNA, one strand shown
ETV5, sequence (P41161 whole entry): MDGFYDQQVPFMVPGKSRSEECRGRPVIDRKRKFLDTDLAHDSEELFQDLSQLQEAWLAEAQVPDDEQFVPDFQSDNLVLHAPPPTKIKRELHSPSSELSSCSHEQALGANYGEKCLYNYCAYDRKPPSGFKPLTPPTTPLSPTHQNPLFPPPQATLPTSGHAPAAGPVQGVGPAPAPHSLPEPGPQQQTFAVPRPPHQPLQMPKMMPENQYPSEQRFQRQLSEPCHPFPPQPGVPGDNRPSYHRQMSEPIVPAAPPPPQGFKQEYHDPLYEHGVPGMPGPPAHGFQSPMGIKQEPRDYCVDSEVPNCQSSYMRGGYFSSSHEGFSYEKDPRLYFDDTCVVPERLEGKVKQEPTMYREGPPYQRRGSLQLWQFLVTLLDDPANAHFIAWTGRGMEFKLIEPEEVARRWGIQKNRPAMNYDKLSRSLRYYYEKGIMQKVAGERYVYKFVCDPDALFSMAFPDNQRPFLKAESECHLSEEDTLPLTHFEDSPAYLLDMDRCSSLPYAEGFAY
Method in brief: as §1

HSF1 = HSF1 (Homo sapiens, UniProt Q00613 1-529); conditions: protein: recombinant; tags: N-terminal GST; chain copies: 3; dsDNA, one strand shown
HSF1, sequence (Q00613 whole entry): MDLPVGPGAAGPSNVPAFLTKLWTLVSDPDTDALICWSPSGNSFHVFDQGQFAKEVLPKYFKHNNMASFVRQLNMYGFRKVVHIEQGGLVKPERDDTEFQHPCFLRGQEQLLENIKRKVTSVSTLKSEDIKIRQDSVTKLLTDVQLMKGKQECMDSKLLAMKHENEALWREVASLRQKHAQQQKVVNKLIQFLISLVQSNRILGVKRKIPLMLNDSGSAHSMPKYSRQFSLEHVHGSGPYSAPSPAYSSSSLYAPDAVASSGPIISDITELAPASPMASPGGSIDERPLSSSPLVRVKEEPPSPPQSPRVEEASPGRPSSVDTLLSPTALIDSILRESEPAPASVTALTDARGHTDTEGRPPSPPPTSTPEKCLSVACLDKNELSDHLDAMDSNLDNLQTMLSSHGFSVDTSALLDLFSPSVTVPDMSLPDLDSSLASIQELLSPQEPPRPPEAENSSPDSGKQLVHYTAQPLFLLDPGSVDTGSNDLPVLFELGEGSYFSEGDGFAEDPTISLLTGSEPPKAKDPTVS
Method in brief: as §1

SPIC = target: T8, SPIC (Homo sapiens, UniProt Q8N5J4 1-248); conditions: protein: recombinant; tags: N-terminal GST; dsDNA, one strand shown
T8 sequence: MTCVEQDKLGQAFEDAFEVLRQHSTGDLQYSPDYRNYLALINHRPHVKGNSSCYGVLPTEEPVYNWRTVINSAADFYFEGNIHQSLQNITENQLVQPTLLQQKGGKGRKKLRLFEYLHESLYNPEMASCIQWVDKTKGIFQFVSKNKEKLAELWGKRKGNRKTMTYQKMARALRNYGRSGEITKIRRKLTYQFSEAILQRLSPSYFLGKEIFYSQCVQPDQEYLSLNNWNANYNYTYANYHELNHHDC
Method in brief: as §1

ELF4 = ELF4 (Homo sapiens, UniProt Q99607 1-663); conditions: protein: recombinant; tags: N-terminal GST; dsDNA, one strand shown
ELF4, sequence (Q99607 whole entry): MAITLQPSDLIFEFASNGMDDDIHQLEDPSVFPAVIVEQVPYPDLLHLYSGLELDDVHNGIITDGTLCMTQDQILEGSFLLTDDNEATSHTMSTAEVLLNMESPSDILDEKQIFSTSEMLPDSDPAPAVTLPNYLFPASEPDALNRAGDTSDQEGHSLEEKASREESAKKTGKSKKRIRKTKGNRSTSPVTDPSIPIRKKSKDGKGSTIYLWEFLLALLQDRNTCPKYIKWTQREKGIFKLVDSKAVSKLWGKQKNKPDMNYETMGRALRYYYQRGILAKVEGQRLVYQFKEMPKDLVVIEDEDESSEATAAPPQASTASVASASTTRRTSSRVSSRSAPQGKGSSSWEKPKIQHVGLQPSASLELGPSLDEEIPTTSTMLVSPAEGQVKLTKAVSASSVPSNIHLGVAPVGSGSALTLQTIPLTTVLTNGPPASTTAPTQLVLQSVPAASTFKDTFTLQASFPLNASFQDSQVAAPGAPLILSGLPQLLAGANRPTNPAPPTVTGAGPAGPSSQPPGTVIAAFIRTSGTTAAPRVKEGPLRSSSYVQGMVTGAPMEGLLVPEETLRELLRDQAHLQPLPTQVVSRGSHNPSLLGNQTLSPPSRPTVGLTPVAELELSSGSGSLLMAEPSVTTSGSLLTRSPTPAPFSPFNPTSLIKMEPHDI
Method in brief: as §1

ELK4 = target: T9, ELK4 (Homo sapiens, UniProt P28324-2 1-405); conditions: protein: recombinant; tags: N-terminal GST; dsDNA, one strand shown
T9 sequence: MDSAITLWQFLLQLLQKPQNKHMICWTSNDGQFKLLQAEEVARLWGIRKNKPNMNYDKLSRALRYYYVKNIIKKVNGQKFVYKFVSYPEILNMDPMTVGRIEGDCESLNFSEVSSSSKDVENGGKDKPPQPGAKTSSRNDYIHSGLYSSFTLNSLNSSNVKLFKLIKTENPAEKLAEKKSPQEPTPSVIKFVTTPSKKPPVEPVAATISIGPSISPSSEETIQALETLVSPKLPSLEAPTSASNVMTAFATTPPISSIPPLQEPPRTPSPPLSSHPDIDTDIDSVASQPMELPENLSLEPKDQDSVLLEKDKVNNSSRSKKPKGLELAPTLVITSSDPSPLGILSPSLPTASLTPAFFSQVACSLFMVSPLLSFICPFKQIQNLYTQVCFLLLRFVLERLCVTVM
Method in brief: as §1

ETV2 = target: T10, ETV2 (Homo sapiens, UniProt O00321 1-342); conditions: protein: recombinant; tags: N-terminal GST; dsDNA, one strand shown
T10 sequence: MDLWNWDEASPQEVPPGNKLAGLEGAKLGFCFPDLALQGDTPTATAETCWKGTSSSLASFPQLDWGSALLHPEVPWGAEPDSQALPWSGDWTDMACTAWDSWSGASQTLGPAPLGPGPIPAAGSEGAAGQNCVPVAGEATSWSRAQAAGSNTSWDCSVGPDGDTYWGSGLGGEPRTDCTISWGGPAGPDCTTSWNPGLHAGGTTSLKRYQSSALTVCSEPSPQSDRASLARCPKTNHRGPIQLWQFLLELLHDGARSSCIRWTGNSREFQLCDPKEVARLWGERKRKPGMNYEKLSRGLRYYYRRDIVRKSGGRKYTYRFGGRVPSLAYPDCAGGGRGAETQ
Method in brief: as §1

ELF3 = target: T11, ELF3 (Homo sapiens, UniProt P78545 1-371); conditions: protein: recombinant; tags: N-terminal GST; dsDNA, one strand shown
T11 sequence: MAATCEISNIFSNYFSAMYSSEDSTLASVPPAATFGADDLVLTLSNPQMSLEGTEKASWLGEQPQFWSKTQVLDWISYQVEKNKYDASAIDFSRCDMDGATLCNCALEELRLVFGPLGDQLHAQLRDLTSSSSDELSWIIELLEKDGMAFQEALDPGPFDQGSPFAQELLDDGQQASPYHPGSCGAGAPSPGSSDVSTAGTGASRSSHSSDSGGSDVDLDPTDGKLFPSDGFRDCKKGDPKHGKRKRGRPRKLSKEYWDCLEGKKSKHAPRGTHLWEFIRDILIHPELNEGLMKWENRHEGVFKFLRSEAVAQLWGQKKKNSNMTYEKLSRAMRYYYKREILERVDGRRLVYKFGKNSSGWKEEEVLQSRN
Method in brief: as §1

CRX = CRX (Homo sapiens, UniProt O43186 1-299); conditions: protein: recombinant; tags: N-terminal GST; dsDNA, one strand shown
CRX, sequence (O43186 whole entry): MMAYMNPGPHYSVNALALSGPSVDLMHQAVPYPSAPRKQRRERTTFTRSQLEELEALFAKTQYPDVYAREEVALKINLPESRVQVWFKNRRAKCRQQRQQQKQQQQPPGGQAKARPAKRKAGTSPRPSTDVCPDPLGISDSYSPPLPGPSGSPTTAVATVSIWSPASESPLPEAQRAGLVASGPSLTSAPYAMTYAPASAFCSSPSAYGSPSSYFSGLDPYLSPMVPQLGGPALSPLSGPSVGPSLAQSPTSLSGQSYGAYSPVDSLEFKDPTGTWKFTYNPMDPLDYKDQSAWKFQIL
Method in brief: as §1

ETV1 = ETV1 (Homo sapiens, UniProt P50549 1-477); conditions: protein: recombinant; tags: N-terminal GST; dsDNA, one strand shown
ETV1, sequence (P50549 whole entry): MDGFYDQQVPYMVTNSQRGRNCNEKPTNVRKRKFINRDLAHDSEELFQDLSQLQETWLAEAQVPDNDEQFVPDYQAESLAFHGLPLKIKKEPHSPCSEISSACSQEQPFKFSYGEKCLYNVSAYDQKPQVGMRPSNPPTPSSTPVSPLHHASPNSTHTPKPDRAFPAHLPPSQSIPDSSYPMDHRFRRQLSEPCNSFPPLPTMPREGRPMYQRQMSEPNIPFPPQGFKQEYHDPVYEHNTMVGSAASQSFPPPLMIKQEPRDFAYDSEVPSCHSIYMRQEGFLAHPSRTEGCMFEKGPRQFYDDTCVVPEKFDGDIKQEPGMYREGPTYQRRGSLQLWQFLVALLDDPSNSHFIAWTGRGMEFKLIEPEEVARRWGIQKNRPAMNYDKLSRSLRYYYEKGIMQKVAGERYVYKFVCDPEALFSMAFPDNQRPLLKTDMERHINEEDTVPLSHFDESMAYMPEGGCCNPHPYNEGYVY
Method in brief: as §1

TCTCCG
binding signal (FLI1): 1.51 fold enrichment (6-mer frequency, TF over GST control)
binding signal (ELK1): 1.49 fold enrichment (6-mer frequency, TF over GST control)
binding signal (GABPA): 1.57 fold enrichment (6-mer frequency, TF over GST control)
binding signal (ERG): 1.42 fold enrichment (6-mer frequency, TF over GST control)
binding signal (ELF1): 1.6 fold enrichment (6-mer frequency, TF over GST control)
binding signal (EHF): 1.57 fold enrichment (6-mer frequency, TF over GST control)
binding signal (SPI1): 1.54 fold enrichment (6-mer frequency, TF over GST control)
binding signal (SPIB): 1.52 fold enrichment (6-mer frequency, TF over GST control)
binding signal (ELK3): 1.38 fold enrichment (6-mer frequency, TF over GST control)
binding signal (FEV): 1.69 fold enrichment (6-mer frequency, TF over GST control)
binding signal (ETV5): 1.61 fold enrichment (6-mer frequency, TF over GST control)
binding signal (HSF1): 1.43 fold enrichment (6-mer frequency, TF over GST control)
binding signal (SPIC): 1.55 fold enrichment (6-mer frequency, TF over GST control)
binding signal (ELF4): 1.59 fold enrichment (6-mer frequency, TF over GST control)
binding signal (ELK4): 1.68 fold enrichment (6-mer frequency, TF over GST control)
binding signal (ETV2): 1.47 fold enrichment (6-mer frequency, TF over GST control)
binding signal (ELF3): 1.2 fold enrichment (6-mer frequency, TF over GST control)
binding signal (CRX): 1.37 fold enrichment (6-mer frequency, TF over GST control)
binding signal (ETV1): 1.48 fold enrichment (6-mer frequency, TF over GST control)
